Measured values as given in PubChem BioAssay (Tox21).
A number with no mark means an inactive call. Records with an inconclusive call do not appear. A call without a number means that no potency is given here. Calls of active or inactive are those of the source. Unless noted, calls come from the whole dose curve.

How the values were obtained:
[1] = Nuclear factor erythroid 2-related factor 2/antioxidant responsive element (Nrf2/ARE) small molecule agonists: qHTS cell viability counter screen in human keratinocytes (AID 1919968; active = well fitted curve in the direction sought with a large enough effect in the repeat runs; an effect the other way counts as inactive or inconclusive; note: nearly all actives have a fitted effect of over 55% in size)
Method in brief: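 CellTiter-Fluor fluorescence, read 1 h after reagent, gave viability in the same wells as the ARE-luciferase assay. KeratinoSens cells (1,500/well) had 23 h compound exposure at 37 C/5% CO2 following 5 h plating.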

[2] = Nuclear factor erythroid 2-related factor 2/antioxidant responsive element (Nrf2/ARE) small molecule agonists: luciferase reporter gene qHTS assay in human keratinocytes (AID 1919969); note: nearly all actives have a fitted effect of over 35% in size
[3] = target: Gonadotropin-releasing hormone receptor (Homo sapiens) (UniProt P30968); test: Human gonadotropin-releasing hormone receptor (GnRHR) small molecule agonists, calcium flux assay in GnRHR-HEK293 cells (AID 1920063); note: nearly all actives have a fitted effect of over 35% in size; note: potency is the fitted concentration of half-maximal effect
Method in brief: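 Agonist mode: compounds at 15 concentrations, in triplicate, went onto calcium dye-loaded GnRHR-HEK293 cells. Intracellular calcium was then followed as 480/540 nm fluorescence at 1 s intervals over 3 min.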

[4] = target: KiSS-1 receptor (Homo sapiens) (UniProt Q969F8); test: Human kisspeptin (KISS1R) small molecule agonists, calcium flux assay in KISS1R-HEK293 cells (AID 1920064; active = well fitted curve in the direction sought with a large enough effect in the repeat runs; an effect the other way counts as inactive or inconclusive)
Method in brief: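 Agonist mode: intracellular calcium rise tracked at 1 s intervals over 3 min (480/540 nm) immediately after compound addition to dye-loaded KISS1R-HEK293 stable cells. Each compound tested at 15 concentrations in triplicate.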

[5] = G protein-coupled receptor (GPCR) small molecule agonists, calcium flux assay: HEK293 wild type cell line counter screen (AID 1920065)
Method in brief: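 Calcium flux counter screen: compound added in agonist mode at 15 concentrations in triplicate to dye-loaded parental HEK293 cells. Fluorescence (480/540) read kinetically for 3 min; ATP served as positive control.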

[6] = p53 small molecule agonists, cell-based qHTS assay with human liver microsomes (AID 1963577)
Method in brief: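 Fluorescence of the beta-lactamase reporter in p53RE-bla cells, detected with LiveBLAzer substrate (2 h, room temperature, dark), served as the read-out after 16 h compound exposure at 37 C with human liver microsomes and NADPH, each 0.5 mg/mL final.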

[7] = p53 small molecule agonists, cell-based qHTS assay with rat liver microsomes (AID 1963578)
Method in brief: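 Cells carrying a p53 response element–beta-lactamase reporter were plated and rested 5 h, then dosed with compound in DMSO plus rat liver microsomes and NADPH, each at 0.5 mg/mL final. After 16 h at 37 C, LiveBLAzer substrate was added for 2 h.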

[8] = p53 small molecule agonists, cell-based qHTS assay with human liver microsomes: qHTS cell viability counter screen (AID 1963579); note: nearly all actives have a fitted effect of over 45% in size
Method in brief: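 Cytotoxicity counter screen: p53RE-bla, 4,000 cells/well; 5 h settle, 37 C/5% CO2; cpd + HLM 0.5 mg/mL + NADPH 0.5 mg/mL (final); 16 h, 37 C; CellTiter-Glo, 30 min RT, luminescence.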

[9] = p53 small molecule agonists, cell-based qHTS assay with rat liver microsomes: qHTS cell viability counter screen (AID 1963580); note: nearly all actives have a fitted effect of over 45% in size
Method in brief: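 Rat liver microsome (0.5 mg/mL final) and NADPH (0.5 mg/mL final) co-incubation with compounds for 16 h at 37 C on HCT-116 p53RE-bla cells; cytotoxicity taken from intracellular ATP luminescence.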

[10] = p53 small molecule agonists, cell-based qHTS assay: qHTS cell viability counter screen (AID 1963581); note: nearly all actives have a fitted effect of over 45% in size
Method in brief: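 Counter screen read by CellTiter-Glo luminescence (ATP content, 30 min at room temperature), run in the same wells as the beta-lactamase reporter read. HCT-116 p53RE-bla cells saw compounds for 16 h at 37 C.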

[11] = p53 small molecule agonists, cell-based qHTS assay (AID 1963582; active = well fitted activation curve with a large enough effect in the signal ratio in the repeat runs, not every such curve was filed as active; the % refers to the signal ratio)
Method in brief: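 Read-out is beta-lactamase FRET fluorescence after 2 h at room temperature with LiveBLAzer B/G substrate. p53 response element-bla cells were treated 16 h at 37 C with compounds in DMSO, added 5 h after seeding.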

[12] = target: 5-hydroxytryptamine receptor 2A (Homo sapiens) (UniProt P28223); test: 5-hydroxytryptamine receptor 2A (HTR2A) small molecule agonists, cell-based qHTS assay (AID 1963587); note: nearly all actives have a fitted effect of over 30% in size
Method in brief: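 Kinetic calcium-flux fluorescence (2 min, 1 sec intervals) after compound addition in agonist mode. HTR2A-CHO cells were cultured 18 h, then dye-loaded 1 h at 37 C.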

[13] = cAMP Responsive Elements (CRE) small molecule agonists, cell-based qHTS assay (AID 1963590)
Method in brief: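 Agonist mode: compound added to CRE-bla HEK 293T cells (2,000/well, 18 h after plating) for 3 h at 37 C/5% CO2. Reporter activity detected via FRET beta-lactamase substrate, 2 h room-temperature loading.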

[14] = cAMP Responsive Elements (CRE) small molecule antagonists, cell-based qHTS assay (AID 1963591; active = well fitted inhibition curve with a large enough effect in the signal ratio in the repeat runs, not every such curve was filed as active; the % refers to the signal ratio)
Method in brief: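 Antagonist mode: compounds are added alongside the adenylyl cyclase activator NKH477 (0.25 uM final) to CRE-bla HEK293T cells for 3 h. LiveBLAzer FRET substrate, 2 h at room temperature, reports bla expression.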

[15] = target: D(2) dopamine receptor (Homo sapiens) (UniProt P14416); test: Dopamine D2 receptor (DRD2) small molecule agonists, cell-based qHTS assay (AID 1963594); note: nearly all actives have a fitted effect of over 35% in size
Method in brief: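 cAMP accumulation in DRD2-HEK293 cells measured by HTRF after 1 h detection; compounds added 10 min before NKH477 (200nM […]) forskolin-analogue stimulation, 30 min at room temperature, with Ro20-1724 present at 0.1 mM final.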

[16] = target: Muscarinic acetylcholine receptor M1 (Homo sapiens) (UniProt P11229); test: Cholinergic receptor muscarinic 1 (CHRM1) small molecule antagonists, cell-based qHTS assay (AID 1963588); note: nearly all actives have a fitted effect of over 40% in size
Method in brief: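 Compounds were tested at 15 concentrations in three independent runs. Dye-loaded CHRM1-CHO cells were exposed 5 min at room temperature before stimulation by acetylcholine added at 50nM. Intracellular calcium was read kinetically on FDSS for 3 min.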

[17] = target: Muscarinic acetylcholine receptor M1 (Homo sapiens) (UniProt P11229); test: Cholinergic receptor muscarinic 1 (CHRM1) small molecule agonists, cell-based qHTS assay (AID 1963589); note: nearly all actives have a fitted effect of over 35% in size
Method in brief: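 Agonist-mode calcium-flux screen: compounds at 15 concentrations, three independent runs, were pin-transferred onto dye-loaded human CHRM1-CHO cells. Fluorescence was then recorded kinetically every second over minutes.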

[18] = target: Beta-2 adrenergic receptor (Homo sapiens) (UniProt P07550); test: Adrenergic beta2 receptor (ADRB2) small molecule antagonists, cell-based qHTS assay (AID 1963592); note: series mostly up to about 92 µM; nearly all actives have a fitted effect of over 50% in size
Method in brief: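 Assay format: CHO-ADRB2 cells, 18-20hr seeding at 37C/5% CO2, then compound plus 1nM isoproterenol agonist mix for 0.5hr RT. Homogeneous time-resolved fluorescence cAMP detection after 1hr, expressed as 665/615 nm ratio.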

[19] = target: D(2) dopamine receptor (Homo sapiens) (UniProt P14416); test: Dopamine D2 receptor (DRD2) small molecule antagonists, cell-based qHTS assay (AID 1963595; active = well fitted inhibition curve with a large enough effect in the signal ratio in the repeat runs, with a control signal flat; the % refers to the signal ratio)
Method in brief: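 In this cell-based antagonist screen, compounds act for 10 min at room temperature before a 30 min challenge with 12 nM quinpirole and 200 nM NKH477. cAMP is quantified by HTRF competition in DRD2-HEK293 cells containing 0.1 mM Ro20-1724.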

[20] = target: Beta-2 adrenergic receptor (Homo sapiens) (UniProt P07550); test: Adrenergic beta2 receptor (ADRB2) small molecule agonists, cell-based qHTS assay (AID 1963593);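 note: CHO cells stably overexpressing human ADRB2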
Method in brief: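 CHO cells stably over-expressing ADRB2 were plated overnight at 37C, then dosed with compounds plus a stimulation mix containing 100uM IBMX and 25uM Ro-20-1724 for 0.5hr at room temperature. cAMP was measured by HTRF competition, 1hr.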

Sequence of Gonadotropin-releasing hormone receptor (Homo sapiens) (P30968 whole entry, looked up): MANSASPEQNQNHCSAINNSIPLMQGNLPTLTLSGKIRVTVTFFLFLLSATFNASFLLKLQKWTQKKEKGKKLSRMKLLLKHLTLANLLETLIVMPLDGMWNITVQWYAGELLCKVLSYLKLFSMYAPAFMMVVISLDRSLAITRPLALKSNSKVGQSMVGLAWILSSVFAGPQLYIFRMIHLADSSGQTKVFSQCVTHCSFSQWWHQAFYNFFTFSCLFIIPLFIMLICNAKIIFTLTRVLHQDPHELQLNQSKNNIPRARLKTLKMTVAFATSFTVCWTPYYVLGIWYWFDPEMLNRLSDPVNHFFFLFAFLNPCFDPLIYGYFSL
Sequence of 5-hydroxytryptamine receptor 2A (Homo sapiens) (P28223 whole entry, looked up): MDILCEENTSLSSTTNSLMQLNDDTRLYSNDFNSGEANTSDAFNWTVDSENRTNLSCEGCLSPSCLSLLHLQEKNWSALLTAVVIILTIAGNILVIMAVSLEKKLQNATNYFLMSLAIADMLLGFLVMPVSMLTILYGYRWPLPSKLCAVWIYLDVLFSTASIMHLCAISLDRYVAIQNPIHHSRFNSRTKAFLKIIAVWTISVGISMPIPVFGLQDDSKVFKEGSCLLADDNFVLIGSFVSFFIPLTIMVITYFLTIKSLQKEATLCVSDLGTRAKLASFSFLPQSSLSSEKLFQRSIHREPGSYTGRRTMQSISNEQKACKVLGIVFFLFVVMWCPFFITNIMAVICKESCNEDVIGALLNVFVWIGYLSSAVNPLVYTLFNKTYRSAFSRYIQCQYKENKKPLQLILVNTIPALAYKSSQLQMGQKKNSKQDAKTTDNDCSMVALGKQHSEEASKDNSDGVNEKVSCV
Sequence of Beta-2 adrenergic receptor (Homo sapiens) (P07550 whole entry, looked up): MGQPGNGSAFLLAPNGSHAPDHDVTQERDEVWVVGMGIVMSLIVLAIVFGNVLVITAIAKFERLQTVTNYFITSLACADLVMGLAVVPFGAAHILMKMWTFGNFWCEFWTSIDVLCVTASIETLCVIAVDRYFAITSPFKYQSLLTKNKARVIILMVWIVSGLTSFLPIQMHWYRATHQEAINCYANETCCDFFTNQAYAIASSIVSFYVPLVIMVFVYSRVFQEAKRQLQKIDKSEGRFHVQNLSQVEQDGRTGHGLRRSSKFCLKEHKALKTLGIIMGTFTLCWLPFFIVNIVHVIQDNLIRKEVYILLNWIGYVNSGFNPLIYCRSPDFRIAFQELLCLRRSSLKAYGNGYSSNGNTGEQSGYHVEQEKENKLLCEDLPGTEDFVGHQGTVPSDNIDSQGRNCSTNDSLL
Sequence of D(2) dopamine receptor (Homo sapiens) (P14416 whole entry, looked up): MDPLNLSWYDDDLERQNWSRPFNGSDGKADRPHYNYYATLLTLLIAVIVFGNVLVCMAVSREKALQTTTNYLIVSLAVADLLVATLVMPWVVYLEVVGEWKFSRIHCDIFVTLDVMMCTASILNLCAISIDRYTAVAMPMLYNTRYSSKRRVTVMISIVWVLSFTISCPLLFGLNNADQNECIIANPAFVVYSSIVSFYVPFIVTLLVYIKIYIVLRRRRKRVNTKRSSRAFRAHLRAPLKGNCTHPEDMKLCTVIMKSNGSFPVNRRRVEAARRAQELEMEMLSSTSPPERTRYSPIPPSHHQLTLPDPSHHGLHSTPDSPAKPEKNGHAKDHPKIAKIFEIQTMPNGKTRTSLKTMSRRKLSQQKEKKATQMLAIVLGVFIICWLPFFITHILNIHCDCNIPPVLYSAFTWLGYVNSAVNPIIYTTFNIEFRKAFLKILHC
Sequence of KiSS-1 receptor (Homo sapiens) (Q969F8 whole entry, looked up): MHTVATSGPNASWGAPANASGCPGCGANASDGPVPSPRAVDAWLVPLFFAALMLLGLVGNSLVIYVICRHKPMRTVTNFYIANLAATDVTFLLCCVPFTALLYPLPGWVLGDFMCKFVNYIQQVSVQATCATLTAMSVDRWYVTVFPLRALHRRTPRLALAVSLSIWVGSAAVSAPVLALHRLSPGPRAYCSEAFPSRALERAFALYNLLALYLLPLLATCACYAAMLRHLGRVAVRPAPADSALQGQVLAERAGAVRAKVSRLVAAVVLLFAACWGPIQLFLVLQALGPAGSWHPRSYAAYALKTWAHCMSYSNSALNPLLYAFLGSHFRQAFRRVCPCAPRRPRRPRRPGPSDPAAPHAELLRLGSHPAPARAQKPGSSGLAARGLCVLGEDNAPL
Sequence of Muscarinic acetylcholine receptor M1 (Homo sapiens) (P11229 whole entry, looked up): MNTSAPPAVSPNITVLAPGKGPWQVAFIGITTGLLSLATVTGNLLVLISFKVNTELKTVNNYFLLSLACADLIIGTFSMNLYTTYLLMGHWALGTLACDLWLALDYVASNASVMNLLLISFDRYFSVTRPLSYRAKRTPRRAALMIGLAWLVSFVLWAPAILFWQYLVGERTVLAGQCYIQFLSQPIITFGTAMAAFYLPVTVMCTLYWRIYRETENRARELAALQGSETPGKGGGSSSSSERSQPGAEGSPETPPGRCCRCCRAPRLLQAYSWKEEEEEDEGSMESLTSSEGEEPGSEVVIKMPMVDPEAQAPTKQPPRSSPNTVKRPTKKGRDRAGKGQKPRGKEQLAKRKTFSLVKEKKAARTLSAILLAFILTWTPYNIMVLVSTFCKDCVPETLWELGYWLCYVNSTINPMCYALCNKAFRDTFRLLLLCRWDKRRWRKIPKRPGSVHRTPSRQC

SMILES	Potency [1]	Potency [2]	Potency [3]	outcome [4]	outcome [5]	Potency [6]	Potency [7]	Potency [8]	Potency [9]	Potency [10]	Potency [11]	Potency [12]	Potency [13]	Potency [14]	Potency [15]	Potency [16]	Potency [17]	Potency [18]	Potency [19]	Potency [20]
CC(=O)OCC[N+](C)(C)C	inactive	inactive	6.01 µM (active)	inactive	inactive	inactive	inactive	inactive	inactive	inactive	inactive	inactive	inactive	inactive	inactive					
Cn1c(N)c(N=O)c(=O)n(C)c1=O	inactive	inactive	inactive	inactive	inactive	inactive	inactive	inactive	inactive	inactive	inactive			inactive		inactive	inactive	inactive	inactive	
CC(C(O)c1ccc(O)cc1)N1CCC(Cc2ccccc2)CC1 (configuration not stated)	inactive	inactive	inactive	inactive	inactive	inactive	inactive	inactive	inactive	inactive	inactive	inactive		inactive					inactive	
CC(C)NCC(O)c1ccc2ccccc2c1 (configuration not stated)	inactive	inactive	inactive	inactive	inactive	inactive	inactive	inactive	inactive	inactive	inactive		inactive	inactive		inactive			inactive	
O=C1c2ccccc2C(=O)C1c1ccc(Br)cc1	inactive	inactive	inactive	inactive	inactive	inactive	inactive	inactive	inactive	inactive	inactive	inactive			inactive		inactive	inactive	inactive	inactive
NC(=O)Nc1ccc(Cl)c(Cl)c1	inactive	inactive	inactive	inactive	inactive	inactive	inactive	inactive	inactive	inactive	inactive	inactive	inactive		inactive			inactive	inactive	inactive
CCCCC(=O)O[C@]1(C(=O)CO)CC[C@H]2[C@@H]3CCC4=CC(=O)CC[C@]4(C)[C@H]3[C@@H](O)C[C@@]21C	inactive	inactive	inactive	inactive	inactive	inactive	inactive	inactive	inactive	inactive	inactive				inactive	inactive	inactive	inactive	inactive	inactive
Cc1ccc2oc(CN(Cc3ccccc3)C(=O)Nc3c(F)cc(F)cc3F)c(-c3ccc(Cl)cc3)c2c1	inactive	inactive	inactive	inactive	inactive	inactive	inactive	inactive	inactive	inactive	inactive	inactive		inactive	inactive			inactive		inactive
